CatB inh = blocks human cathepsin B protease activity | purified cathepsin B, fluorogenic substrate, fluorescence | inhibition, %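 (tested at 10 µM)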 | hit rate 0.1% among 63,000 | AID 453; in the data active = inhibition above about 21%
HER2 expr 66K = inhibitors of human Her2 kinase expression; HER2 level % of control, % at 10 µM; P04626; SKBR-3 HER2 protein level, AlphaScreen, 18-24 h; hits give low values; hit rate 0.69% among 65,000;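 active = HER2 level under 5% of the carrier-only control; inconclusive = no clear call, values can overlap the other calls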;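 note: lower value means stronger loss of Her2 protein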
CatS inh = human cathepsin S inhibition; P25774; hit rate 0.06% among 62,000; recombinant cathepsin S, AMC dipeptide fluorescence, pooled mixtures; inhibition, %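 (tested at 5 µM per compound within 10-compound mixtures)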; in the data active = inhibition above about 32%, passing the limit was not always enough; inconclusive = no clear call, values can overlap the other calls
WNV NS2B-NS3 inh = WNV NS2B-NS3 proteinase inhibition | hit rate 0.18% among 65,000 | AID 577 | P06935 | z-score (test concentration not listed) | WNV NS2B-NS3 protease, fluorogenic substrate Ex360/Em465; hits give low values; in the data active = z-score below about -3
Target sequence (P06935 1371-1501 limits assumed): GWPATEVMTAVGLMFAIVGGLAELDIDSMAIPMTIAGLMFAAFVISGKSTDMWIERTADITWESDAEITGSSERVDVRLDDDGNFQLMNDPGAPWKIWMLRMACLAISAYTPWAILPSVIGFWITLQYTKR
Target sequence (P06935 1502-1679 limits assumed): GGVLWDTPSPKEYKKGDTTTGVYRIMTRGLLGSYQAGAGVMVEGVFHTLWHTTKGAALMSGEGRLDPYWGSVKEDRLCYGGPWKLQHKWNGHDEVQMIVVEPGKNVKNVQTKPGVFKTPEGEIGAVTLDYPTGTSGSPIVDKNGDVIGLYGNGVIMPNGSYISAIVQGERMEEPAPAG
CatL inh = blocks human cathepsin L protease activity | P07711 | purified cathepsin L, fluorogenic substrate, fluorescence | inhibition, %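 (tested at 10 µM)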 | hit rate 0.17% among 58,000; in the data active = inhibition above about 45%
Target sequence (P07711 114-288 limits assumed): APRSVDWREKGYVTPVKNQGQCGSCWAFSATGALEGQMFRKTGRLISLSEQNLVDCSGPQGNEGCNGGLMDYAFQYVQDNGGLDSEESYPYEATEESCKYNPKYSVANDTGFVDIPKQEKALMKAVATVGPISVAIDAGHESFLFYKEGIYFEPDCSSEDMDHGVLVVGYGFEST
Target sequence (P07711 292-333 limits assumed): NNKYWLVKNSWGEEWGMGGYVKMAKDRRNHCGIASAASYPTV
CatB mixtures = inhibitors of human cathepsin B in compound mixtures; Purified cathepsin B, AMC dipeptide fluorescence; inhibition, %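 (ten-compound pools at 5 µM per compound and 50 µM total)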; hit rate 0.06% among 62,000; AID 488; in the data active = inhibition above about 22%, passing the limit was not always enough; inconclusive = no clear call, values can overlap the other calls
Each line names hits and unclear results; the compound was inactive in the other large screens. Rows were chosen to be rich in hits. Some 1.1% of all compounds tested hit in one or more screens of this group.

CC(=O)Nc1ccc(S(=O)(=O)/N=C2\SCCN2S(=O)(=O)c2ccc(NC(C)=O)cc2)cc1	CatL inh 79
COc1cccc(-n2c(SCC(=O)NCCC3=CCCCC3)nc3n[nH]c(C)c3c2=N)c1	none
c1ccc(-n2c(-c3ccncc3)nnc2-c2ccco2)cc1	none
Cc1cc(NC(=O)CSc2nc(-c3cccs3)cc(C(F)(F)F)n2)no1	none (no result: CatB inh, CatS inh, CatL inh, CatB mixtures)
Cc1nn(C)c(C)c1NC(=O)CSc1nc(-c2ccccc2F)nc2c1cnn2-c1ccccc1	none
CCOc1ccc(NC2=NC(C(=O)NCc3ccccc3)CC(=O)N2)cc1 (stereo not drawn)	CatL inh 55
CCCCn1c(SCc2c(C)noc2C)nc2cc(S(N)(=O)=O)ccc21	HER2 expr 66K -21
O=c1[nH]c(Nc2nc3ccccc3o2)nc2c1CCCC2	HER2 expr 66K -3.3 (no result: CatL inh)
N#CC(C#N)=c1ccc2c(c1)N1C3=C(CCCC3)CC3CCCCC31N=2 (stereo not drawn)	HER2 expr 66K -28
CN1CCN(CC(=O)N2CCn3c4c(c5cc(C6CCCCC6)ccc53)CCCC42)CC1 (stereo not drawn)	HER2 expr 66K -16
CCOc1ccccc1N1CCN(Cc2ccc(OC)c(OC)c2)CC1	HER2 expr 66K -20
Cc1[nH]c(=O)[nH]c(=O)c1CSc1nnc([C@@H](NC(=O)OC(C)(C)C)C(C)C)o1	none
CCN(C(=O)COc1cc(=O)n(CC)c2ccccc12)c1cccc(Cl)c1	CatB inh 25
CCCCOCCCNC(=O)N[C@@H](CC(C)C)C(=O)O	WNV NS2B-NS3 inh -3.7
COC(=O)CSc1nc2ncc(Cl)cc2[nH]1	none
CCCn1c(Nc2nc3ccccc3n2C)nc2ccccc21	HER2 expr 66K -22
Cc1nnc(SC(=O)N2c3ccccc3Sc3ccccc32)s1	HER2 expr 66K 0.9
CC(C)CC(=O)N1CCN(Cc2cccc(F)c2)CC1	none
CC(=O)Nc1cccc(NC(=O)c2c(-c3ccccc3Cl)noc2C)c1	HER2 expr 66K -19
CCOc1cccc(C2C(C#N)=C(N)Oc3cc(C)n(Cc4ccccn4)c(=O)c32)c1OCC (stereo not drawn)	none
CS(=O)(=O)c1nc(-c2cccs2)cc(C(F)(F)F)n1	HER2 expr 66K -24
CCCC(=O)Nc1ccc(Cl)c(NC(=O)C(C)(C)C)c1	none
O=C(O)c1ccccc1NCN1C(=O)C2CC=C(Cl)CC2C1=O (stereo not drawn)	HER2 expr 66K -22
CCCn1c(NCc2ccco2)nc2ccccc21	none
CCOC(=O)CSc1nnc([C@H](Cc2ccccc2)NC(=O)OC(C)(C)C)o1	none
CCOc1ccccc1N1CCN(Cc2ccc(OC)c(OC)c2OC)CC1	none
Cc1ccc(S(=O)(=O)Nc2cccc3ncccc23)s1	HER2 expr 66K -5.5
COc1ccc(OC)c(C2C(C#N)=C(N)Oc3cc(C)n(Cc4ccccn4)c(=O)c32)c1 (stereo not drawn)	CatL inh 63 (no result: CatS inh, CatB mixtures)
Cc1cc(NC(=O)CCCS(=O)(=O)c2nc(-c3cccs3)cc(C(F)(F)F)n2)no1	HER2 expr 66K -16
Cc1nnc2ccc(N3CCN(c4cccc(C(F)(F)F)c4)CC3)nn12	none
N#C/C(C(N)=O)=c1/ccc2c(c1)N1C3=C(CCCC3)CC3CCCCC31N=2 (stereo not drawn)	HER2 expr 66K -29
c1ccc(-n2c(-c3ccncc3)nnc2N2CCOCC2)cc1	HER2 expr 66K -3.3
O=C1C2ON(c3ccccc3)C(c3cccnc3)C2C(=O)N1c1ccc(Cl)c(Cl)c1 (stereo not drawn)	HER2 expr 66K -18 (no result: CatS inh, CatB mixtures)
Cc1ccccc1CS(=O)(=O)c1nnc([C@H](CC(C)C)NC(=O)OC(C)(C)C)o1	HER2 expr 66K -14
COc1cc(NC(=O)c2cccs2)cc(OC)c1	none
Cc1nnc2ccc(N3CCN(c4ccccn4)CC3)nn12	CatB inh 51 (no result: CatL inh)
C=CCn1c(SCc2nc(N)nc(N(C)C)n2)nnc1-c1cccnc1	none
O=C(CSc1nnc(-c2ccco2)c(-c2ccco2)n1)Nc1ccccc1	CatB inh 57, CatB mixtures inconclusive
N#C/C(=C/c1ccc(N2CCCCCC2)o1)c1ccc(F)cc1	HER2 expr 66K -14
C=C(C)Cn1c(-c2ccc(OC)cc2)nc2ccccc21	HER2 expr 66K -20 (no result: CatS inh, CatB mixtures)
CC(C)[C@H](NC(=O)OC(C)(C)C)c1nnc(S(=O)(=O)Cc2c(F)cccc2Cl)o1	HER2 expr 66K -13
O=C1CC(C(=O)NCc2ccccc2)N=C(N2CCCCC2)N1 (stereo not drawn)	none
O=C(CCc1ccccc1)Nc1nc2n(n1)C(c1ccc(Cl)cc1)CC(=O)N2 (stereo not drawn)	WNV NS2B-NS3 inh -3.4
O=C(c1ccco1)N1CCN(C(=O)c2ccccc2OC(=O)C23CC4CC(CC(C4)C2)C3)CC1	none
CCOC(=O)C1CCCN(S(=O)(=O)c2cn(C)c(=O)n(C)c2=O)C1 (stereo not drawn)	none
COC(=O)c1[nH]c2ccc(Br)cc2c1NC(=O)CN1CCN(C2CCCCC2)CC1	HER2 expr 66K -21
CN1CCc2c(n(CC(O)CN3C(=O)c4ccccc4S3(=O)=O)c3ccccc23)C1=O (stereo not drawn)	none (no result: CatS inh, CatB mixtures)
Cn1c(=O)n(CC(=O)NCc2cccnc2)c2ccccc21	none (no result: CatB inh, CatS inh, CatL inh, CatB mixtures)
O=C1C(C=NCCCN2CCCC2=O)=C(O)c2ccccc21	none (no result: CatB inh, CatS inh, CatL inh, CatB mixtures)
N#Cc1ccccc1NC(=O)Nc1cccs1	none
CC(C)(C)OC(=O)N[C@@H](Cc1ccccc1)c1nnc(S(=O)(=O)Cc2cccc(F)c2)o1	HER2 expr 66K -16
CC(=O)Nc1ccc(S(=O)(=O)N2CCSC2C(=O)O)cc1 (stereo not drawn)	none
COc1ccc2c(=O)c3c(=O)n(Cc4ccco4)c(-c4ccc(C)cc4)nc3oc2c1	HER2 expr 66K 4.8
CC(C)C[C@H](N)c1nnc(S(=O)(=O)Cc2cccc(F)c2)o1	CatL inh 46
CC(C)NCC(O)Cn1c2c(c3ccccc31)CCc1c-2cnn1-c1ccccc1 (stereo not drawn)	HER2 expr 66K -16
COc1cccc(NC(=O)CSc2nc3n[nH]c(C)c3c(=N)n2-c2cccc(OC)c2)c1	WNV NS2B-NS3 inh -3.1 (no result: CatB inh, CatS inh, CatL inh, CatB mixtures)
C=CCn1cnc2c(c1=O)c1nc3ccccc3nc1n2/N=C/c1cc(OC)c(OC)c(OC)c1	HER2 expr 66K -25
Cc1ccc2c(c1)c1c3n2CCN(C(=O)CN2CCN(C)CC2)C3CCC1 (stereo not drawn)	none
COc1ccc(-n2c(C)nc3c(cnn3-c3ccc(C)c(C)c3)c2=O)cc1	none
COc1ccc(S(=O)(=O)N(CCCN2CCOCC2)Cc2ccc(OC)c(OC)c2)cc1	none
O=c1c2ccccc2oc2ncccc12	none
CCN(CC)CCNC(=O)c1ccc(N)cc1	WNV NS2B-NS3 inh -3.2
COc1ccc2c(=O)c3c(=O)n(Cc4ccco4)c(C(C)C)nc3oc2c1	none
CC[C@@H](C)[C@H](NC(=O)OC(C)(C)C)c1nnc(S(=O)(=O)Cc2cc(C)ccc2C)o1	HER2 expr 66K -13
CCN(CC)CCNC(=O)c1ccc(NC(C)=O)cc1	none
